Results with a measured potency or affinity are listed apart. Activity calls are given as the source filed them. No rule for the calls is given here.
Assay: VEEV TC-83 cytopathic effect inhibition, confirmation, cell-based, TC-83 strain, set 7 (AID 651734)

| SMILES | outcome |
| --- | --- |
| CCN1CCN(Cc2nc3ccc(-c4ccccn4)cc3c(=O)n2-c2ccccc2)CC1 | inactive |
| COc1ccc(CNc2nc(=O)c3cccnc3s2)cc1 | inactive |
| CCN1CCN(C2c3ncccc3C(=O)N2c2ccccc2)CC1 (centres undefined) | inactive |
| COc1ccc(Nc2nc(=O)c3cccnc3s2)cc1 | inactive |
